Screening results from PubChem BioAssay.
Only some compounds are listed: those with a hit (about 9.4% of all), similar ones and a draw of the others.
SARS PLpro yeast: SARS-CoV PLP inhibition in yeast; S. cerevisiae expressing SARS-CoV PLpro, growth rescue; Potency, µM (titrated, usually from 32.9 µM), hits mostly activators; actives 0.19% (n = 330,000); AID 485353; calls by dose curve; further: nearly all actives have a fitted effect of over 55% in size
Pf growth 48h: P. falciparum growth inhibition at 48 hours (one generation). P. falciparum luciferase growth in erythrocytes, 48 h. Potency, µM (top dose mostly 28.7 µM), most hits filed as inhibitors. actives 5.9% (n = 310,000). AID 504832
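Luciferase-expressing P. falciparum in infected erythrocytes (2% hematocrit, 0.1% parasitemia final) in RPMI 1640/0.5% Albumax were exposed to compound for 48 hours at 37 C, 5% CO2; growth read as luminescence.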
Pf growth 96h: P. falciparum growth inhibition at 96 hour, primary screen for plastid delayed-death inhibitors. P. falciparum luciferase reporter growth, 96 h. Potency, µM (titrated, usually from 28.7 µM), actives largely listed as inhibitors. actives 6.9% (n = 320,000)
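Parasite growth measured via integrated firefly luciferase reporter in P. falciparum. Infected erythrocytes at 2% hematocrit, 0.05% parasitemia final were treated 96 hours at 37 C under 5% CO2, and luminescence was read.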
AMA1 RON2 block: inhibitors of Plasmodium falciparum AMA1-RON2 interaction. AlphaScreen AMA1-biotinylated RON2 peptide binding. Potency, µM (top dose mostly 58.2 µM), most hits filed as inhibitors. actives 0.2% (n = 360,000); further: nearly all actives have a fitted effect of over 45% in size
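AMA1 (3D7) with his tag at 25 nM final met compounds first, then biotinylated RON2 peptide at 25 nM; detection used donor plus acceptor beads, 10 µg/mL apiece, read by AlphaScreen after 30 min at room temperature.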
Each line names hits and unclear results; the compound was inactive in the other large screens. Unless noted, the call rests on the fitted dose curve; in most records, active means well fitted curve in the direction sought with a large enough effect; inconclusive means small, poorly fitted or top-dose-only effect, or another doubt; inactive means no such curve, though single readings can be large; an effect the other way counts as inactive or inconclusive.

CCOc1ccc(CNC(=O)C(C)n2nc(C)c3c(C)n(-c4ccccc4)nc3c2=O)cc1 (stereo unspecified)	Pf growth 48h inconclusive
COc1ccc(CNC(=O)c2ccc(N(C)S(=O)(=O)c3ccc(C)cc3)cc2)cc1	Pf growth 48h inconclusive
O=C(COc1ccc(S(=O)(=O)N2CCOCC2)cc1Cl)NC1CCCCC1	Pf growth 48h inconclusive
COc1ccc(NC(=O)CCNC(=O)c2ccccc2)cc1S(N)(=O)=O	none
O=C(c1cccc(F)c1)N1CCN(S(=O)(=O)c2ccc(C(F)(F)F)cc2)CC1	Pf growth 96h inconclusive
O=C(CN1C(=O)c2cccnc2Oc2ccc(Cl)cc21)NCCC1=CCCCC1	Pf growth 48h inconclusive
CCCC12CN3CC(C)(CN(C1)C31C(=O)Nc3ccc(C)cc31)C2=O (stereo unspecified)	none
Cc1nc(NC(=O)CC(C)C)sc1-c1csc(Nc2ccc(Cl)cc2Cl)n1	Pf growth 48h inconclusive, Pf growth 96h 9.3µM
COc1ccc(C2=NOC(Cn3nc(C(=O)NCC4CC4)cc3-c3ccccc3)C2)cc1 (stereo unspecified)	Pf growth 48h inconclusive, Pf growth 96h 9.3µM
Cc1ccc([C@H]2C[C@@H](O)[C@H](n3cc(COC(=O)c4ccccc4)nn3)CN2Cc2cccs2)cc1	none (no result: SARS PLpro yeast, Pf growth 48h, Pf growth 96h)
CCN(CC(=O)Nc1ccccc1C(F)(F)F)C(=O)c1oc2c(Cl)cccc2c1C	Pf growth 48h inconclusive, Pf growth 96h inconclusive
CC(=O)Oc1ccc2ccccc2c1C(NC(=O)Cc1ccccc1)c1ccc(Cl)cc1 (stereo unspecified)	Pf growth 48h 4.7µM, Pf growth 96h 2.9µM
COc1cccc(CCNC(=O)CC2C(=O)NCCN2Cc2ccc(Cl)c(F)c2)c1 (stereo unspecified)	none
O=C(CCS(=O)(=O)c1ccc(Br)cc1)N1CCN(c2ccc(F)cc2)CC1	none
O=C(NNC(=O)C1CC1c1ccccc1)c1ccccc1[N+](=O)[O-] (stereo unspecified)	Pf growth 96h 12µM
O=C(CN(Cc1ccccc1)S(=O)(=O)c1cccc(C(F)(F)F)c1)NC1CCCCC1	Pf growth 96h inconclusive
CCOC(=O)c1c(C)c(C(=O)Nc2ccccc2)c(C)n1CC	Pf growth 48h inconclusive, Pf growth 96h 4.7µM
Fc1ccc(NC(=S)Nc2cccc3cnccc23)cc1	Pf growth 48h inconclusive, Pf growth 96h inconclusive
COc1cccc(-c2nc(C(N)=O)c3[nH]c(=O)n(-c4cccc(Cl)c4)c3n2)c1OC	Pf growth 48h 15µM, Pf growth 96h inconclusive
COc1ccccc1C(=O)N=Nc1c(O)[nH]c2ccc([N+](=O)[O-])cc12	Pf growth 48h 10µM, Pf growth 96h inconclusive
COc1cc(OC)c(N(C)S(=O)(=O)c2cccc(C(=O)NC3=NCCS3)c2)cc1Cl	Pf growth 48h 10µM, Pf growth 96h inconclusive
CC[C@H](C)[C@@H](CN[C@H](CCCCNC)CNC)NCC1CCCC1	Pf growth 96h inconclusive
COc1ccc(C(=O)/C(=C\c2sccc2C)c2nc3ccccc3o2)cc1	Pf growth 48h inconclusive, Pf growth 96h 3.3µM (no result: AMA1 RON2 block)
Cc1cccc(CCNC(=O)CCS(=O)(=O)c2ccc(Br)cc2)c1	Pf growth 96h inconclusive
CCc1cc2c(SCC(=O)NC3CCS(=O)(=O)C3)ncnc2s1 (stereo unspecified)	Pf growth 96h inconclusive
O=C(O)c1cccc(COc2ccc(CO)cc2Cl)c1	Pf growth 48h 0.21µM, Pf growth 96h inconclusive
COc1ccc2nc(N3CCCC3)c(C#N)cc2c1	Pf growth 96h 8.3µM (no result: Pf growth 48h)
COc1ccc(C2C(C(=O)N3CCCCC3)CC(=O)N2c2ccc(OC)cc2)cc1 (stereo unspecified)	Pf growth 48h 1.7µM, Pf growth 96h 9.3µM
O=C(Cn1cnc([N+](=O)[O-])c1)Nc1cc(Oc2ccc(Cl)cc2Cl)cc([N+](=O)[O-])c1	Pf growth 48h 13µM
Cc1cccc(Oc2nc(-c3ccccn3)nc3ccccc23)c1	Pf growth 48h 1.9µM, Pf growth 96h 2.6µM
COc1c(O)c(=O)n2c3ccccc3c3ccnc1c32	Pf growth 48h 10µM, Pf growth 96h inconclusive
COc1ccc(OC)c(NC(=O)c2cnc3n(c2=O)CCS3)c1	Pf growth 96h 8.3µM (no result: Pf growth 48h)
COc1ccc(S(=O)(=O)N2CCC3(CC2)OCCN3S(=O)(=O)c2cccs2)cc1	Pf growth 48h inconclusive, Pf growth 96h inconclusive
CCOC(=O)N1CCC(NC(=O)C2=CCN(S(=O)(=O)c3ccc(F)cc3)CC2)CC1	none
COc1ccc(N2CCN(CC(=O)Nc3c(C)cc(C)cc3C)CC2)cc1	none
CCCOc1ccccc1N/C(N)=N/c1nc(C)cc(C)n1	Pf growth 48h 15µM
O=C(c1ccco1)N(Cc1ccc(Cl)cc1)Cc1ccco1	SARS PLpro yeast inconclusive
CCCS(=O)(=O)c1c(S(=O)(=O)CCC)c2c(N)cccn2c1C(=O)c1ccc(Br)cc1	Pf growth 48h 12µM
COc1ccccc1N(C)S(=O)(=O)c1ccc(Cl)c(C(=O)NC2=NCCS2)c1	Pf growth 96h inconclusive
COc1ccc(Cn2ccnc2SCC(=O)Nc2ccccc2)cc1	none
COc1ccc(-n2ncc3c(=O)n(CC(=O)NC(C)C)cnc32)cc1	Pf growth 96h 7.4µM
COc1ccccc1C(=O)N1CCN(c2nc3cc(C)c(C)cc3cc2C#N)CC1	Pf growth 48h inconclusive, Pf growth 96h 10µM
CCOc1ccc(NS(=O)(=O)c2ccc3ncsc3c2)cc1	Pf growth 96h 3.7µM
COc1ccccc1NC(=O)CN1C(=O)C(C)SC(C)C1=O (stereo unspecified)	none
CN(C)/C=C/C(=O)/C=C/c1cn(-c2ncc(C(F)(F)F)cc2Cl)c2ccccc12	Pf growth 48h 13µM, Pf growth 96h inconclusive
CCOc1cc(CNc2ccc(N3CCOCC3)cc2)cc(Br)c1OCC	Pf growth 48h inconclusive, Pf growth 96h inconclusive, AMA1 RON2 block 14µM
CCCn1nc(C(=O)NNC(=O)c2ccc(C)c(C)c2)c2ccccc2c1=O	none (no result: Pf growth 48h, Pf growth 96h)
c1ccc2c(C3=NNC(=NC4CCCCC4)SC3)c[nH]c2c1	Pf growth 48h inconclusive, Pf growth 96h 15µM
Cc1ccc(N(C(=O)Cc2cccs2)C(C(=O)NC2CCCC2)c2ccncc2)cc1 (stereo unspecified)	Pf growth 48h inconclusive, Pf growth 96h 0.928µM
COc1ccc(C2=NOC(Cn3nc(C(=O)NCc4ccc(OC(F)(F)F)cc4)cc3-c3ccccc3)C2)cc1 (stereo unspecified)	Pf growth 48h 10µM
COc1ccccc1N(CC(=O)NC1CCCC1)S(=O)(=O)c1ccc(C)cc1	Pf growth 48h inconclusive
CCC1(c2ccccc2)NC(=O)N(CC(=O)Nc2ccc(N3CCOCC3)cc2)C1=O (stereo unspecified)	none (no result: Pf growth 48h, Pf growth 96h)
COc1cc(C(=O)Oc2ccccc2/C=N/NC(=O)c2ccc(C)cc2)cc(OC)c1OC	Pf growth 48h inconclusive, Pf growth 96h inconclusive
CN(Cc1cn(Cc2ccccc2)nc1-c1ccc2c(c1)OCO2)Cc1nccn1C	Pf growth 48h inconclusive, Pf growth 96h 15µM
